Records with an inconclusive call do not appear. The source made the active and inactive calls. Calls follow the shape of the dose curve; as a rule, active = well fitted curve in the direction sought with a large enough effect; inconclusive = small, poorly fitted or top-dose-only effect, or another doubt; inactive = no such curve, though single readings can be large or run the other way.

This experiment deals with Polyunsaturated fatty acid lipoxygenase ALOX15 (Homo sapiens) (UniProt P16050). In words: Counterscreen qHTS for inhibitors of human arachidonate 12S-lipoxygenase (ALOX12): ALOX15 Assay. As to conditions: purified ALOX15 enzyme activity; series mostly up to 110 µM. In outline: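 Purified human ALOX15 (15hLO-1) at 40 nM in 25 mM HEPES, 0.01% Triton X-100, pH 7.5, preincubated with compound 15 min at RT. Then 50 uM arachidonic acid for 30 min; hydroperoxide detected by Fe-xylenol orange as the 573/405 nm absorbance ratio.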
Chain of Polyunsaturated fatty acid lipoxygenase ALOX15 (Homo sapiens) (P16050 whole entry, looked up): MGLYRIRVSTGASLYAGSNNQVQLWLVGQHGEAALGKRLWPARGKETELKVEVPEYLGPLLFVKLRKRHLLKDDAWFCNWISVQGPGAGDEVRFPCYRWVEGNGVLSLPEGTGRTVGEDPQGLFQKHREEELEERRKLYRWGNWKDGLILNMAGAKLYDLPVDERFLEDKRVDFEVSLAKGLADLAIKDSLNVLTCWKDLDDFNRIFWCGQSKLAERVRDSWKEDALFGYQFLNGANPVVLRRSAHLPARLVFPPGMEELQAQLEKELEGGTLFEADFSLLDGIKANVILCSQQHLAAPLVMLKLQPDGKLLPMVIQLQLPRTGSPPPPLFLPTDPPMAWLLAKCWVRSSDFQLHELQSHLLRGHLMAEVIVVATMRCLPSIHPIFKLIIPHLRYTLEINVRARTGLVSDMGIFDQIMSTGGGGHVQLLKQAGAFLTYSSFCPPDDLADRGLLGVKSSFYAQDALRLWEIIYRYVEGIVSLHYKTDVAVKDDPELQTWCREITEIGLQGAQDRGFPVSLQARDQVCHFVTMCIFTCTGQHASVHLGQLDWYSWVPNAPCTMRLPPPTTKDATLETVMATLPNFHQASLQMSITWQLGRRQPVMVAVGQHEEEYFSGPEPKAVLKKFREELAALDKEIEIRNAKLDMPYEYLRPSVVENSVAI
On the technique in general: The purpose of a counterscreen is to sort out artefacts and off-target activity.
For `COC[C@@H]1CCCN1c1ncnc2c1CN(C1CCCNCC1)C(=O)CN2C` (stereo partly drawn), the call was inactive.

For the compound `CNCc1cccc(Oc2ccccc2)c1`, the result was inactive.

For `O=C1NCc2ccccc2CC12CCN(Cc1cccc(C(F)(F)F)c1)C2` (stereo not drawn), the outcome was inactive.

In the case of `FC(F)(F)c1cccc(C2=NOC3(CCN(Cc4ccsc4)C3)C2)c1` (stereo not drawn), the result was inactive.

As for `Cc1ccc(C(=O)N2CCn3c(nnc3C3CCNCC3)C2)cc1`, the outcome was inactive.

For the compound `NCc1cccc(-c2cncnc2)c1`, the compound was called inactive.

In the case of `CC(C)CN1CCC(c2nc3ccc(F)cc3c(=O)[nH]2)CC1`, the outcome was inactive.

Consider `COCCNC(=O)c1cc(C)nc2onc(C3CCNC3)c12` (stereo not drawn), for which the outcome was inactive.

Regarding `O=C(c1ccc(Cl)cc1)N1CC2(CCN(Cc3ccc(Cl)cc3)C2)Cc2ccccc21` (stereo not drawn), the result was inactive.

With `Cc1ccc(CN2CCC3(Cc4ccccc4CNC3=O)C2)cc1` (stereo not drawn), the result was inactive.

With `COc1ccc(C(=O)N2CC(Oc3ccc4c(c3)OCO4)C2)cc1`, the result was inactive.

For `COc1ccc(CN2CCCC3(Cc4ccccc4CNC3=O)C2)cc1` (stereo not drawn), the compound was classed as inactive.

For `O=C1NCc2ccccc2CC12CCN(Cc1ccc(Br)s1)CC2`, the compound was called inactive.

Turning to `Nc1ccc(CN2CCCC3(Cc4ccccc4CNC3=O)C2)cc1` (stereo not drawn), the result was inactive.

With `CCCC(=O)N1Cc2ccccc2CC2(CCCN(CC3CCNC3)C2)C1` (stereo not drawn), the result was inactive.

In the case of `O=C1NC(=NC2CCCCC2)C2(CCN(Cc3ccc(F)cc3)C2)N1c1cccnc1` (stereo not drawn), the compound was called inactive.

In the case of `CC[C@@H](Nc1ncnc2c1CN(C1CCCNCC1)C(=O)CN2C)c1ccccc1` (stereo partly drawn), the result was inactive.

On to `CC1CCCN(c2ncnc3c2CN(C2CCCNCC2)C(=O)CN3C)C1` (stereo not drawn), for which the outcome was inactive.

`O=C1NC(=NC2CCCC2)C2(CCCN(Cc3ccsc3)C2)N1c1cc(F)cc(F)c1` (stereo not drawn): the call was inactive.

`Cn1nc(C2CCNC2)c2c(C(=O)NCc3ccncc3)cc(C3CC3)nc21` (stereo not drawn): the result was inactive.

Consider `NCc1ccc(-c2cccc(O)c2)cc1`, for which the call was inactive.

As to `NCCC(=O)N1CCC2(CC1)CN(C(=O)Cc1ccc(Cl)cc1)CCO2`, the result was inactive.

Regarding `CC(CO)Nc1ncnc2c1CN(C1CCCNC1)C(=O)CN2C` (stereo not drawn), the outcome was inactive.

Regarding `COc1ccc(N2CC3CCC(C2)N3C(=O)c2ccc3c(c2)OCO3)cc1`, the result was inactive.

Take `COc1ccc(CC(=O)N2Cc3ccccc3CC3(CCCN(C)C3)C2)cc1` (stereo not drawn): the compound was called inactive.

On to `NCCCC(=O)N1CCC2(CC1)CN(C(=O)Cc1ccc(Cl)cc1)CCO2`, for which the compound was called inactive.

Turning to `COc1ccc(N(C)C2CN(C(=O)OC(C)(C)C)C2)cc1`, the compound was classed as inactive.

With `NCc1ccc(-c2ccc(F)cc2)cc1`, the call was inactive.

Turning to `CN(C)c1ccc(CN2CCn3c(nn(-c4ccc(Cl)cc4)c3=O)C2)cc1`, the compound was called inactive.

Regarding `Cc1ccc2nc(C3CCN(Cc4ccc(-c5cccs5)cc4)CC3)[nH]c(=O)c2c1`, the compound was called inactive.

Turning to `COc1cccc(O)c1CN1CCCC12Cc1ccccc1CNC2=O` (stereo not drawn), the result was inactive.

Take `O=C(C1CCCC1)N1Cc2ccccc2CC2(CCCN(CC3CCNC3)C2)C1` (stereo not drawn): the compound was called inactive.

Turning to `CN1CC(=O)N(C2CCNC2)Cc2c(NCCCN3CCCCC3)ncnc21` (stereo not drawn), the result was inactive.

On to `CN1CC(=O)N(C2CCCNCC2)Cc2c1ncnc2N1CCN(c2ncccn2)CC1` (stereo not drawn), for which the compound was called inactive.

Take `CNC(c1ccccc1)c1ccccc1`: the result was inactive.

Take `CC(C)NC(=O)N1CNC(=O)C12CCN(C(=O)CN)CC2`: the result was inactive.

For `Cc1noc(C)c1C(=O)N1CCN(c2ccc(Cl)nn2)C(=O)C1`, the compound was called inactive.

`O=C1NCc2ccccc2CC12CCN(Cc1ccnc3ccccc13)CC2`: the call was inactive.
